# PubChem BioAssay (NCATS)
# Where “and” joins values, the source holds several entries; their conditions need not be identical. Equal values may be shown once. Values without a mark were called inactive. Records with an inconclusive call do not appear. Calls of active or inactive are those of the source. Unless noted, calls follow the shape of the dose curve; as a rule, active = well fitted curve in either direction with a large enough effect (not every such curve was filed as active); inconclusive = small, poorly fitted or top-dose-only effect, or another doubt; inactive = flat fitted curve, though single readings scatter. Numbered stars: 1 amine (or outer) side, 2 acyl side, 3 side chain; on linkers, the order of the positions; unused ones are H or OH. Bridge positions count the residues as written; N and C are the ends. Square brackets hold non-standard residues; d marks the D form. Peptide text beside a SMILES is read from it. I, II: the chains in the order shown. Actinocin(9to1) = Cc1c2oc3c(C)ccc(C(=O)[*:1])c3nc-2c(C(=O)[*:2])c(N)c1=O; NMeV = CN[C@H](C(=O)O)C(C)C; Sar = CNCC(=O)O
# Experiments:
# [1] = biological target: Cytochrome P450 1A2 (Homo sapiens) (UniProt P05177); assay: p450-cyp1a2 (AID 410; calls by dose curve;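 also: -100% = full effect of reference inhibitor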)
# Summary of the method: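 Inhibition was calculated relative to 57 uM furafylline (full inhibition). The reaction used human CYP1A2 at 20nM with Luciferin-ME at its Km, 100uM, driven by an NADPH-regenerating system for 60 min at room temperature.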
# [2] = NFAT Signaling Pathway (AID 444); conditions: Jurkat NFAT-bla M1, carbachol, beta-lactamase ratio, 5 h; at 17.2 µM (top of the series);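 also: carbachol stimulus at about its EC50 of 1 µM final; % is scaled to controls: 0 for no effect and ±100 for the full control effect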
# Summary of the method: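 Read-out: CCF4 FRET ratio (460 nm/530 nm) after 1 h RT dye loading, used for %activity and AC50 from titration series. Cells: Jurkat NFAT-β-lactamase/M1 line, treated with compound plus 1 uM carbachol for 5 h, 37 °C.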
# [3] = Stat Signaling Pathway (AID 446); conditions: ME-180 SIE beta-lactamase reporter, IL-6 stimulated, 5 h; at 17.2 µM (top of the series);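 also: ME-180 cervical cancer cells given 40 pM IL-6 alongside compound; SIE-controlled beta-lactamase reporter measured as 460/530 nm FRET emission ratio; % is scaled to controls: 0 for no effect and ±100 for the full control effect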
# Summary of the method: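 IL-6/STAT signaling read in ME-180 cells via an SIE beta-lactamase reporter. Stimulus was 40 pM IL-6 (its AC50) for 5 hrs, so both activation and inhibition register.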
# [4] = biological target: Glucocorticoid receptor (Homo sapiens) (UniProt P04150); assay: GR-GFP Redistribution (AID 450;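 active = compounds whose dose series gives a full or clear partial fitted curve of increased nuclear translocation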; also: potency is read from the fitted curve at half-maximal effect); conditions: U2OS GR-GFP nuclear translocation, laser cytometry, 2 h
# [5] = biological target: Glucocorticoid receptor (Homo sapiens) (UniProt P04150); assay: GR-EFC Redistribution (AID 451; calls by dose curve; also: potency is read from the fitted curve at half-maximal effect); conditions: CHO-K1 GR-EFC translocation, beta-gal luminescence, 2 h
# Summary of the method: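 Translocation of GR-ED fusion to nuclear EA restores b-gal, read by luminescence after 1 h room-temperature detection. Engineered CHO-K1 biosensor cells, 1,000/well, exposed 2 h at 37 C to titrations up to 46 uM final.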
# [6] = biological target: Mitogen-activated protein kinase 10 (Mus musculus) (UniProt Q61831); assay: JNK3 AlphaScreen Assay (AID 530);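 also: kinase came from lysate of stimulated human HepG2 cells; signal reports phosphorylation of biotinylated GST-cJun 1-79 at Ser73 with 10 µM ATP; % is scaled to controls: 0 for no effect and ±100 for the full control effect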
# Summary of the method: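 Room-temperature AlphaScreen kinase assay; pre-activated HepG2 lysate as JNK3 source, biotin-GST-cJun(1-79) substrate, 10 uM ATP, compound 15 min preincubation.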
# [7] = Cell Viability - BJ (AID 421; calls by dose curve;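 also: potency is read from the fitted curve at half-maximal effect; cells exposed to compound for 40 hours at 37 °C before readout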); conditions: BJ fibroblast viability, qHTS
# Summary of the method: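 Quantitative HTS: ATP depletion in BJ cells after 40 hr compound exposure in complete culture medium, detected with CellTiter-Glo; AC50 from standard Hill fits.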
# [8] = Cell Viability - Jurkat (AID 426;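 active = dose-dependent loss of cell ATP signal giving a full or clear fitted curve, ranked by lower potency value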;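 also: potency is read from the fitted curve at half-maximal effect; cells exposed to compound for 40 hours at 37 °C before ATP read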); conditions: qHTS
# Summary of the method: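 Seed 5000 Jurkat E6-1 cells/well; add compound; incubate 40 hr at 37 °C; add CellTiter-Glo; wait 20 min at room temperature; read luminescence. Fit concentration-response with Hill equation for AC50.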
# [9] = Cell Viability - Hek293 (AID 427;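 active = compounds whose dose-response curve shows a full or clear partial loss of cell viability, called from curve shape rather than a numeric limit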;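 also: potency is read from the fitted curve at half-maximal effect; cells exposed to compound for 40 hours at 37 °C before reading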); conditions: qHTS
# Summary of the method: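 AC50 values derive from Hill-modelled concentration-response of ATP-based luminescence, normalized between DMSO-only and 100 uM tamoxifen controls. Cells were exposed in complete culture medium for 40 hr at 37 °C before detection.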
# [10] = Cell Viability - HepG2 (AID 433; calls by dose curve;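 also: potency is read from the fitted curve at half-maximal effect; cells exposed to compound for 40 hours; potency for ATP loss meaning cytotoxicity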); conditions: qHTS
# Summary of the method: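 ATP luminescence (CellTiter-Glo) after 40 h compound exposure, 37 °C, HepG2, 1500 cells/well, complete medium. Normalized: DMSO = basal, 100 uM tamoxifen = 100% inhibition. AC50 via standard Hill equation.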
# [11] = Cell Viability - SK-N-SH (AID 435; calls by dose curve; also: potency is read from the fitted curve at half-maximal effect); conditions: SK-N-SH neuroblastoma cell viability qHTS
# Summary of the method: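 CellTiter-Glo ATP luminescence, 20 min RT read; cells pre-plated 5 hr, compound 40 hr at 37 °C, 1500 cells/well, complete medium. Normalized DMSO = 0, 100 uM tamoxifen = 100% inhibition; Hill-fit AC50.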
# [12] = Cell Viability - HUV-EC-C (AID 542; active = well fitted curve in the direction sought with a large enough effect; an effect the other way counts as inactive or inconclusive;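 also: cells exposed to compound for 40 hours; % is scaled to controls: 0 for no effect and ±100 for the full control effect; nearly all actives have a fitted effect of over 35% in size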)
# Summary of the method: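 Decrease in cellular ATP, quantified by luciferase luminescence, reflects toxicity in normal human vascular endothelial HUV-EC-C cells given compound for 40 hr in complete culture medium. Values are AC50s from concentration-response curves.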
# [13] = Cell Viability - H-4-II-E (AID 543; active = well fitted curve in the direction sought with a large enough effect; an effect the other way counts as inactive or inconclusive;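 also: cells exposed to compound for 40 hours; nearly all actives have a fitted effect of over 35% in size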; also: potency is read from the fitted curve at half-maximal effect)
# Summary of the method: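 Here, cytotoxicity is measured in the rat hepatoma line H-4-II-E as loss of intracellular ATP after 40 hr compound treatment, detected by luciferase luminescence.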
# [14] = Cell Viability - Renal Proximal Tubule (AID 545; active = well fitted curve in the direction sought with a large enough effect; an effect the other way counts as inactive or inconclusive;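 also: cells exposed to compound for 40 hours; nearly all actives have a fitted effect of over 40% in size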; also: potency is read from the fitted curve at half-maximal effect;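 as to activity change, negative = cytotoxicity: 0% = DMSO only and -100% = 100 µM tamoxifen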); conditions: renal proximal tubule cells viability, primary cells of rat origin; activity change, negative = cytotoxicity: at 91.7 µM (top of the series)
# Summary of the method: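 Rat kidney proximal tubule cells, freshly isolated; 1000 cells/well, 5 hr settle, compound 40 hr 37 °C. CellTiter-Glo 20 min RT, luminescence read. AC50 by standard Hill fit.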
# [15] = Cell Viability - Mesenchymal (AID 546; active = well fitted curve in the direction sought with a large enough effect; an effect the other way counts as inactive or inconclusive;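 also: cells exposed to compound for 40 hours before reading; 0% = DMSO only and -100% = 100 µM tamoxifen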); conditions: mesenchymal cells viability, qHTS; activity change, negative = cytotoxicity: at 91.7 µM (top of the series)
# Summary of the method: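 AC50 values reflect the drop in intracellular ATP in a human kidney mesenchymal line derived from normal glomeruli. Treatment lasts 40 hr at 37 °C in complete medium, and the signal comes from CellTiter-Glo luminescence.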
# [16] = Cell Viability - N2a (AID 540; active = well fitted curve in the direction sought with a large enough effect; an effect the other way counts as inactive or inconclusive;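 also: plate controls were DMSO alone for no effect and tamoxifen control for full effect; nearly all actives have a fitted effect of over 45% in size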); conditions: N2a mouse neuroblastoma cell viability; activity change, negative = cytotoxicity: at 92.2 µM (top of the series)
# Summary of the method: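 First, 1500 N2a cells per well incubate 5 hr at 37 °C; next, compounds are added and incubated 40 hr at 37 °C; finally CellTiter-Glo is added and luminescence read after 20 min, with AC50 derived by Hill modeling.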
# [17] = Cell Viability - NIH 3T3 (AID 541; active = well fitted curve in the direction sought with a large enough effect; an effect the other way counts as inactive or inconclusive;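 also: cells exposed to compound for 40 hours; plate controls were DMSO alone for no effect and tamoxifen positive control for full effect; nearly all actives have a fitted effect of over 25% in size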); conditions: NIH 3T3 cell viability, qHTS; activity change, negative = cytotoxicity: at 92.2 µM (top of the series)
# Summary of the method: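 AC50 values reflect concentration-dependent loss of intracellular ATP in NIH 3T3 cells after 40 hr treatment in complete culture medium, quantified by luciferase-based luminescence.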
# [18] = Cell Viability - SH-SY5Y (AID 544; active = well fitted curve in the direction sought with a large enough effect; an effect the other way counts as inactive or inconclusive;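 also: cells exposed to compound for 40 hours; 0% = DMSO alone and -100% = 100 µM tamoxifen; nearly all actives have a fitted effect of over 55% in size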); conditions: SH-SY5Y neuroblastoma cell viability; viability change, negative = cytotoxic: at 92.2 µM (top of the series)
# Summary of the method: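 Cytotoxicity is scored as a concentration-dependent fall in intracellular ATP in human SH-SY5Y cells treated 40 hr in complete culture medium. Potency is expressed as AC50 from a Hill equation fit.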
# [19] = AP1 Signaling Pathway (AID 357); conditions: ME-180 (cervical carcinoma) AP-1-bla reporter, EGF-induced, beta-lactamase ratio, 5 h; at 17.2 µM (top of the series);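 also: ME-180 reporter cells stimulated with EGF at its EC50 level; % is scaled to controls: 0 for no effect and ±100 for the full control effect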
# Summary of the method: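 Read-out was the 460nm/530nm emission ratio (excitation 405nm) after CCF4 loading for 2.5 hours at room temperature. Cells carried an AP-1-driven beta-lactamase reporter, were stimulated with EC50 EGF plus compound for 5 hours, and AC50 values came from titrations.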
# Glucocorticoid receptor (Homo sapiens), sequence (P04150 whole entry, looked up, the tested form may be a part): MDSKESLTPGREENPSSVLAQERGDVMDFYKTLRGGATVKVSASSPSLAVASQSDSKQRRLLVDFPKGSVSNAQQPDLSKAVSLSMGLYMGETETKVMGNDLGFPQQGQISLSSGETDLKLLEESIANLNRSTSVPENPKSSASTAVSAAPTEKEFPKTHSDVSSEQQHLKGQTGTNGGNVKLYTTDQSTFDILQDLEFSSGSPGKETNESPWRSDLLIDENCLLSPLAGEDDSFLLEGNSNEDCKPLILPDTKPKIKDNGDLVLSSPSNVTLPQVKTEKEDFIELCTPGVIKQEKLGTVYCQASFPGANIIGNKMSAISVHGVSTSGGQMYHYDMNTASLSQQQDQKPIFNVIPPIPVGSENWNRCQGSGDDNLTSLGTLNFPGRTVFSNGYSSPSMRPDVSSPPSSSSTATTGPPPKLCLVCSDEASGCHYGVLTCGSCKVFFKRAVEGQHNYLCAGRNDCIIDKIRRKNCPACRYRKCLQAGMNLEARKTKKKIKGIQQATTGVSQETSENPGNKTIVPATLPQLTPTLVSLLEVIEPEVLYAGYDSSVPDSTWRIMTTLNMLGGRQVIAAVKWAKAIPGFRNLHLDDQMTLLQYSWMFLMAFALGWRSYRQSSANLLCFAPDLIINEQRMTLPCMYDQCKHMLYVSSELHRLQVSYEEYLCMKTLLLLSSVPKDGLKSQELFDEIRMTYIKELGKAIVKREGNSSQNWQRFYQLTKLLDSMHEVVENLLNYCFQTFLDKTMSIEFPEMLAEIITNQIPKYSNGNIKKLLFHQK
# Cytochrome P450 1A2 (Homo sapiens), sequence (P05177 whole entry, looked up): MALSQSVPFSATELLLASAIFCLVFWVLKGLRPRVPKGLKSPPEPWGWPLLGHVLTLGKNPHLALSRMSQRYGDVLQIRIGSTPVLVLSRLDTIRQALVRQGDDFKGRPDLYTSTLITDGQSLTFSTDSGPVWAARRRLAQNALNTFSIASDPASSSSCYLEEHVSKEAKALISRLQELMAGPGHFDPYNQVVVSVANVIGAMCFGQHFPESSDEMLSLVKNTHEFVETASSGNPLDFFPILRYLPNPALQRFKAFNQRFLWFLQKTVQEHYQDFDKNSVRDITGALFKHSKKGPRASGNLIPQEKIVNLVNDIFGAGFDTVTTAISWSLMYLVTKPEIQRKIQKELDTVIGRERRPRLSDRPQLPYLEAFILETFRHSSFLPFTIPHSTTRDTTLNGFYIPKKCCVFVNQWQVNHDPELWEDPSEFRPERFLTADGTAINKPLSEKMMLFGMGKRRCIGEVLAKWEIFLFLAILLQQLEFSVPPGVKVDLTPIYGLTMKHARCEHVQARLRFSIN
structure (smiles),measurement,setting,value
CN1CCC(=C2c3ccccc3Sc3ccccc32)CC1,Potency,[1],inactive
same,"activity change, negative = inhibition",[2],-31.6% (active)
same,"activity, negative = inhibition",[3],-4.56%
same,Potency,[4],> 20.6 µM
same,Potency,[5],> 20.6 µM
same,outcome,[6],inactive
"Cc1c2oc3c(C)ccc(C(=O)N[C@@H]4C(=O)N[C@H](C(C)C)C(=O)N5CCC[C@H]5C(=O)N(C)CC(=O)N(C)[C@@H](C(C)C)C(=O)O[C@@H]4C)c3nc-2c(C(=O)N[C@@H]2C(=O)N[C@H](C(C)C)C(=O)N3CCC[C@H]3C(=O)N(C)CC(=O)N(C)[C@@H](C(C)C)C(=O)O[C@@H]2C)c(N)c1=O (I: T[dV]P[Sar][NMeV] / II: T[dV]P[Sar][NMeV]; ester I:1-I:C, II:1-II:C; linker I:N-II:N via Actinocin(9to1))",Potency,[7],0.00132 µM (active)
same,Potency,[8],0.0015 µM (active)
same,Potency,[9],0.00102 µM (active)
same,Potency,[10],> 92 µM
same,Potency,[11],> 92 µM
same,outcome,[6],inactive
same,Potency,[12],inactive
same,Potency,[13],0.00398 µM (active)
same,Potency,[14],0.001 µM (active)
same,"activity change, negative = cytotoxicity",[15],-18.7%
CN(C)/N=N/c1nc[nH]c1C(N)=O,Potency,[7],> 92 µM
same,Potency,[9],> 92 µM
same,Potency,[10],> 92 µM
same,Potency,[11],> 92 µM
same,outcome,[6],inactive
same,Potency,[16],inactive
same,Potency,[12],inactive
same,Potency,[13],25.1 µM (active)
same,"activity change, negative = cytotoxicity",[14],-19.1%
same,"activity change, negative = cytotoxicity",[15],-2.47%
CC(O)C(=O)O (stereo not drawn),Potency,[7],> 92 µM
same,Potency,[8],> 92 µM
same,Potency,[9],> 92 µM
same,Potency,[10],> 92 µM
same,Potency,[11],> 92 µM
same,outcome,[6],inactive
same,Potency,[16],inactive
same,Potency,[17],inactive
same,Potency,[12],inactive
same,Potency,[13],inactive
same,Potency,[18],inactive
same,"activity change, negative = cytotoxicity",[14],-2.48%
same,"activity change, negative = cytotoxicity",[15],-3.83%
CCCCOc1ccc(OCCCN2CCOCC2)cc1,"activity change, negative = inhibition",[19],5.36% and -1.05%
same,"activity, negative = inhibition",[3],-0.87% and 12.1%
same,outcome,[6],inactive
CC(=O)c1ccc2c(c1)N(CCCN1CCC(CCO)CC1)c1ccccc1S2,"activity change, negative = inhibition",[19],4.33%
same,"activity, negative = inhibition",[3],9.61%
same,Potency,[4],> 20.6 µM
same,Potency,[5],> 20.6 µM
same,outcome,[6],inactive
CC(C)(Oc1ccc(Cl)cc1)C(=O)O,"activity change, negative = inhibition",[19],-0.859%
same,"activity change, negative = inhibition",[2],15.7%
same,"activity, negative = inhibition",[3],-4.02%
same,Potency,[4],> 20.6 µM and > 46 µM
same,Potency,[5],> 20.6 µM and > 46 µM
same,outcome,[6],inactive
